Test [1] addresses human RAR-related Orphan Receptor beta (RORb), RORB (gene 6096) (UniProt Q92753). Description: ATG_RORb_TRANS: Attagene TRANS-FACTORIAL HepG2 Assay for human RAR-related Orphan Receptor beta (RORb) (AID 2283010). Summed up:
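HepG2 cells were transiently transfected with multiplexed GAL4-UAS reporter units expressing chimeric nuclear receptor–GAL4 proteins, then dosed for 24 h. Reporter mRNA was quantified by RT-PCR with fluorescent labelling and capillary electrophoresis; gain of signal was fitted relative to DMSO.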

Test [2] deals with human RAR-related Orphan Receptor gamma (RORg), RORC (gene 6097) (UniProt P51449). The experiment in a line: ATG_RORg_TRANS: Attagene TRANS-FACTORIAL HepG2 Assay for human RAR-related Orphan Receptor gamma (RORg) (AID 2283011). The method, boiled down: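 Readout: reporter transcript induction (RT-PCR, fluorescent primer extension, capillary electrophoresis) after 24 h compound exposure of transiently transfected HepG2 cells carrying a RORg-Gal4 chimera and GAL4-UAS reporters; DMSO served as baseline, with increasing signal fitted.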

In test [3] the target is Retinoic acid receptor RXR-alpha (Homo sapiens) (UniProt P19793). Description: ATG_RXRa_TRANS: Attagene TRANS-FACTORIAL HepG2 Assay for human Retinoid X Receptor alpha (RXRa) (AID 2283012). The method, boiled down:
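HepG2 cells transiently transfected with multiplexed GAL4-UAS reporter units and chimeric NR-GAL4 fusions, dosed 24 h. Reporter mRNA measured by RT-PCR, FAM labelling, HpaI digestion and capillary electrophoresis; gain-of-signal fitted relative to DMSO baseline.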

Test [4] deals with human Thyroid Receptor alpha (THRa1), THRA (gene 7067) (UniProt P10827). The experiment in a line: ATG_THRa1_TRANS: Attagene TRANS-FACTORIAL HepG2 Assay for human Thyroid Receptor alpha (THRa1) (AID 2283014). Summed up:
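HepG2 cells transiently transfected with multiplexed GAL4-UAS reporter units for exogenous chimeric THRa1-Gal4; reporter mRNA measured 24 h after dosing by RT-PCR, 6-FAM labelling, HpaI digestion and capillary electrophoresis. Gain-of-signal fitted versus DMSO baseline.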

Test [5] deals with human Vitamin D Receptor (VDR), VDR (gene 7421) (UniProt P11473). The experiment in a line: ATG_VDR_TRANS: Attagene TRANS-FACTORIAL HepG2 Assay for human Vitamin D Receptor (VDR) (AID 2283022). Summed up:
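HepG2 cells were transiently transfected with multiple GAL4-UAS reporter units, so signal reflects exogenous chimeric receptor-Gal4 activity. After 24 h compound exposure, reporter mRNA was measured by RT-PCR, fluorescent labelling and capillary electrophoresis, fitted for gain of signal versus DMSO.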

Test [6] concerns the target human Retinoid X Receptor beta (RXRb), RXRB (gene 6257) (UniProt P28702). The experiment in a line: ATG_RXRb_TRANS: Attagene TRANS-FACTORIAL HepG2 Assay for human Retinoid X Receptor beta (RXRb) (AID 2283013). Summed up: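 HepG2 cells transiently transfected with multiplexed reporter units driven by GAL4-UAS and exogenous chimeric NR-Gal4 proteins; treated 24 h. Reporter mRNA measured by RT-PCR, 6-FAM labelling and capillary electrophoresis; gain-of-signal fitted versus DMSO baseline.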

Read-out in test [7]: E-selectin (Homo sapiens) (UniProt P16581)
Description: BSK_3C_Eselectin: BioMAP Diversity Plus: 3C Assay for Eselectin Biomarker Activity (AID 2283015; active = hit-call score of the fitted dose curve at least 0.9, where 1 is the maximum; inactive = score below 0.9;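 as to outcome: cell surface E-selectin protein quantified by ELISA 24 h after dosing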). The note with it: primary human endothelial cells (HUVEC); actives raise or lower the signal. Summed up:
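Primary human umbilical vein endothelial cells (3C system) were dosed with chemical and cell-surface E-selectin measured by ELISA 24 h later. Bidirectional curve fitting used DMSO as negative control and baseline.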

Read-out in test [8]: Interleukin-1 alpha (IL1a), IL1A (gene 3552)
The experiment in a line: BSK_BE3C_IL1a: BioMAP Diversity Plus: BE3C Assay for Interleukin-1 alpha (IL1a) Biomarker Activity (AID 2283016; active = hit-call score of the fitted dose curve at least 0.9, where 1 is the maximum; inactive = score below 0.9). The note with it: primary human bronchial epithelial cells; actives raise or lower the signal. Summed up: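 Human primary bronchial epithelial cells (BE3C system) were dosed with compound and IL-1a measured by ELISA 24 h later. Activity was fitted bidirectionally against DMSO baseline; cytotoxicity was tracked in parallel cultures by SRB total-protein staining.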

Read-out in test [9]: Monocyte Chemoattractant Protein-1 (MCP1), CCL2 (gene 6347)
Description: BSK_3C_MCP1: BioMAP Diversity Plus: 3C Assay for Monocyte Chemoattractant Protein-1 (MCP1) Biomarker Activity (AID 2283017; active = hit-call score of the fitted dose curve at least 0.9, where 1 is the maximum; inactive = score below 0.9). Conditions: primary human endothelial cells (HUVEC); actives raise or lower the signal. Summed up:
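Primary human umbilical vein endothelial cells (3C system) were exposed to test chemical for 24 h, after which MCP-1 was quantified by ELISA. Activity was fitted bidirectionally against DMSO as negative control and baseline.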

Read-out in test [10]: Monocyte Chemoattractant Protein-1 (MCP1), CCL2 (gene 6347)
Description: BSK_4H_MCP1: BioMAP Diversity Plus: 4H Assay for Monocyte Chemoattractant Protein-1 (MCP1) Biomarker Activity (AID 2283018; active = hit-call score of the fitted dose curve at least 0.9, where 1 is the maximum; inactive = score below 0.9). Conditions: primary human endothelial cells (HUVEC); actives raise or lower the signal. Summed up: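 Human umbilical vein endothelial cells (4H system) dosed with chemical; MCP-1 measured by ELISA 24 h after dosing. Bidirectional curve fitting against DMSO negative control as baseline; parallel SRB total-protein staining tracks overt cytotoxicity.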

Read-out in test [11]: Human Leukocyte Antigen - DR isotype (HLADR), HLA-DRA (gene 3122)
Description: BSK_3C_HLADR: BioMAP Diversity Plus: 3C Assay for Human Leukocyte Antigen - DR isotype (HLADR) Biomarker Activity (AID 2283019; active = hit-call score of the fitted dose curve at least 0.9, where 1 is the maximum; inactive = score below 0.9). The note with it: primary human endothelial cells (HUVEC); actives raise or lower the signal. Summed up: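 Primary human umbilical vein endothelial cells (3C system) were dosed with compound and cell-surface HLA-DR was quantified by ELISA at 24 h. Activity was fitted bidirectionally against DMSO as negative control and baseline.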

Read-out in test [12]: Interleukin-8 (IL8), CXCL8 (gene 3576)
The experiment in a line: BSK_3C_IL8: BioMAP Diversity Plus: 3C Assay for Interleukin-8 (IL8) Biomarker Activity (AID 2283020; active = hit-call score of the fitted dose curve at least 0.9, where 1 is the maximum; inactive = score below 0.9). The note with it: primary human endothelial cells (HUVEC); actives raise or lower the signal. The method, boiled down: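 Primary human umbilical vein endothelial cells (3C system) were exposed to test chemical for 24 h, then IL-8 was quantified by ELISA. Responses were fitted bidirectionally against DMSO vehicle as baseline.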

Test [13] is described as follows: BSK_3C_SRB: Viability Assessment in the BioMAP Diversity Plus: 3C Assay (AID 2283023; active = hit-call score of the fitted dose curve at least 0.9, where 1 is the maximum; inactive = score below 0.9;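 also: fitted both ways against DMSO so a hit may be signal rise or drop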). The note with it: primary human endothelial cells (HUVEC). Summed up:
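Primary human umbilical vein endothelial cells in the 3C system were read 24 h after compound dosing. Total protein was stained with 0.1% sulforhodamine B after 10% TCA fixation and read at 560 nm, with bidirectional fitting against DMSO as baseline.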

Read-out in test [14]: Matrix Metallopeptidase 1 (MMP1), MMP1 (gene 4312)
The experiment in a line: BSK_BE3C_MMP1: BioMAP Diversity Plus: BE3C Assay for Matrix Metallopeptidase 1 (MMP1) Biomarker Activity (AID 2283024; active = hit-call score of the fitted dose curve at least 0.9, where 1 is the maximum; inactive = score below 0.9). Conditions: primary human bronchial epithelial cells; actives raise or lower the signal. Summed up:
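Primary human bronchial epithelial cells were dosed with test chemicals, and MMP1 levels were measured by ELISA 24 h later. Data were fitted bidirectionally against DMSO as the negative control and activity baseline.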

Read-out in test [15]: Pselectin, SELP (gene 6403)
Description: BSK_4H_Pselectin: BioMAP Diversity Plus: 4H Assay for Pselectin Biomarker Activity (AID 2283026; active = hit-call score of the fitted dose curve at least 0.9, where 1 is the maximum; inactive = score below 0.9). The note with it: primary human endothelial cells (HUVEC); actives raise or lower the signal. The method, boiled down:
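Primary human umbilical vein endothelial cells were exposed to test chemical for 24 h, then cell-surface P-selectin was quantified by ELISA. Activity was fitted bidirectionally against DMSO as negative control and baseline.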

A short description of test [16]: BSK_4H_SRB: Viability Assessment in the BioMAP Diversity Plus: 4H Assay (AID 2283027; active = hit-call score of the fitted dose curve at least 0.9, where 1 is the maximum; inactive = score below 0.9;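 also: cells exposed to compound for 24 h before staining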;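 as to AC50: curves fitted both ways versus DMSO so AC50 may be loss or gain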). Conditions: primary human endothelial cells (HUVEC). The method, boiled down: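 Human umbilical vein endothelial cells were dosed with chemical and, after 24 h, fixed with 10% TCA, stained with 0.1% sulforhodamine B, and read at 560 nm to give total protein as a cytotoxicity measure. Bidirectional fitting relative to DMSO control.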

Read-out in test [17]: Thrombomodulin, THBD (gene 7056)
The experiment in a line: BSK_3C_Thrombomodulin: BioMAP Diversity Plus: 3C Assay for Thrombomodulin Biomarker Activity (AID 2283029; active = hit-call score of the fitted dose curve at least 0.9, where 1 is the maximum; inactive = score below 0.9). The note with it: primary human endothelial cells (HUVEC); actives raise or lower the signal. The method, boiled down:
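Primary human umbilical vein endothelial cells (3C system) were exposed to chemical for 24 h, then thrombomodulin levels were measured by ELISA. Activity was fitted bidirectionally against the DMSO negative control as baseline.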

Read-out in test [18]: Urokinase-type plasminogen activator receptor (uPAR), PLAUR (gene 5329)
Description: BSK_4H_uPAR: BioMAP Diversity Plus: 4H Assay for Urokinase-type plasminogen activator receptor (uPAR) Biomarker Activity (AID 2283030; active = hit-call score of the fitted dose curve at least 0.9, where 1 is the maximum; inactive = score below 0.9). The note with it: primary human endothelial cells (HUVEC); actives raise or lower the signal. Summed up:
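Primary human umbilical vein endothelial cells were exposed to chemical for 24 h before cell-surface uPAR was quantified by ELISA. Activity was fitted bidirectionally against the DMSO negative control baseline.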

Read-out in test [19]: Monokine induced gamma interferon (MIG), CXCL9 (gene 4283)
The experiment in a line: BSK_3C_MIG: BioMAP Diversity Plus: 3C Assay for Monokine induced gamma interferon (MIG) Biomarker Activity (AID 2283021; active = hit-call score of the fitted dose curve at least 0.9, where 1 is the maximum; inactive = score below 0.9;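 as to AC50: MIG protein level measured by immunoassay in the treated endothelial cultures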). The note with it: primary human endothelial cells (HUVEC); actives raise or lower the signal. The method, boiled down: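 Primary human umbilical vein endothelial cells in the 3C system were exposed to chemical for 24 h, after which MIG was quantified by ELISA. Activity was fitted bidirectionally against DMSO as negative control and baseline.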

Inconclusive results are not listed. The source made the active and inactive calls. The calls were made as follows, unless noted: active = hit-call score of the fitted dose curve at least 0.9, where 1 is the maximum; inconclusive = response in the unintended direction; inactive = score below 0.9.

By AC50 is commonly meant the concentration giving half of the maximal activity seen.

human Thyroid Receptor alpha (THRa1), THRA (gene 7067), sequence (P10827 whole entry, looked up, the tested form may be a part): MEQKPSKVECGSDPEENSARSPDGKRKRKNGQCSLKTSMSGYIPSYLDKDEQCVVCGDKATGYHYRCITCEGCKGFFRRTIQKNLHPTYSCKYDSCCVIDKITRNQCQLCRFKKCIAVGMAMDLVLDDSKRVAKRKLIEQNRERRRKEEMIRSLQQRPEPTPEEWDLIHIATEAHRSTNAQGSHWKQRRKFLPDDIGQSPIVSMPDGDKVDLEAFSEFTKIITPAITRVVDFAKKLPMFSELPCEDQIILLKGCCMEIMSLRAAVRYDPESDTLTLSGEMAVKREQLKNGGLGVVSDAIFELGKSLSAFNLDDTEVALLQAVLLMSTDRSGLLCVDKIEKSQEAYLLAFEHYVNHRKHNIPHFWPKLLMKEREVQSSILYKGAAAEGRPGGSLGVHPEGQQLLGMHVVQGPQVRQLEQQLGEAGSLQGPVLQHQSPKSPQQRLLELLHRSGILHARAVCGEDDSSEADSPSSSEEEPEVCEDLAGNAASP
human Vitamin D Receptor (VDR), VDR (gene 7421), sequence (P11473 whole entry, looked up, the tested form may be a part): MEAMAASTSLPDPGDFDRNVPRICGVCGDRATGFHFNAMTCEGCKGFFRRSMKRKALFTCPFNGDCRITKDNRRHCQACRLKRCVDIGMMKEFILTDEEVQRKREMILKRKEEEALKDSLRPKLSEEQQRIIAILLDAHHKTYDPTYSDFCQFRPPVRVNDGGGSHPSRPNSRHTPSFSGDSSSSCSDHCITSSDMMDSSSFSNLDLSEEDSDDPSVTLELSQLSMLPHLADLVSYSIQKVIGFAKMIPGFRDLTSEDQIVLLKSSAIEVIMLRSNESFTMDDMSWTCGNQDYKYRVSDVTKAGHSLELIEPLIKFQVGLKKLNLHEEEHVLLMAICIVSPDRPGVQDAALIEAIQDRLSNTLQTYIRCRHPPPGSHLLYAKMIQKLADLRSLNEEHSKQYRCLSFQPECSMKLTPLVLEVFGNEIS
human RAR-related Orphan Receptor beta (RORb), RORB (gene 6096), sequence (Q92753 whole entry, looked up, the tested form may be a part): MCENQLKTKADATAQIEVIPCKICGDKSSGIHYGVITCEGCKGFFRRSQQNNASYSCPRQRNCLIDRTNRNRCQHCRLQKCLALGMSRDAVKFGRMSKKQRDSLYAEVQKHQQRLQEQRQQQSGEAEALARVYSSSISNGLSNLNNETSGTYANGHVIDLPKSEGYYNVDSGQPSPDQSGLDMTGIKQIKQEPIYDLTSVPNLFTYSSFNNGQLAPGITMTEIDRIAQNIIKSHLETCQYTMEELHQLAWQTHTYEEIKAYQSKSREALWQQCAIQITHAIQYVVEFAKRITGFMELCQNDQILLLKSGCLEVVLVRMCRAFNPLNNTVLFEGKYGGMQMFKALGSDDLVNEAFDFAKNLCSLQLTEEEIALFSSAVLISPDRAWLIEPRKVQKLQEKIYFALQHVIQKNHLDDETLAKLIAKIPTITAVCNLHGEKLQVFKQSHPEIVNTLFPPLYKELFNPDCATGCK
human Retinoid X Receptor beta (RXRb), RXRB (gene 6257), sequence (P28702 whole entry, looked up, the tested form may be a part): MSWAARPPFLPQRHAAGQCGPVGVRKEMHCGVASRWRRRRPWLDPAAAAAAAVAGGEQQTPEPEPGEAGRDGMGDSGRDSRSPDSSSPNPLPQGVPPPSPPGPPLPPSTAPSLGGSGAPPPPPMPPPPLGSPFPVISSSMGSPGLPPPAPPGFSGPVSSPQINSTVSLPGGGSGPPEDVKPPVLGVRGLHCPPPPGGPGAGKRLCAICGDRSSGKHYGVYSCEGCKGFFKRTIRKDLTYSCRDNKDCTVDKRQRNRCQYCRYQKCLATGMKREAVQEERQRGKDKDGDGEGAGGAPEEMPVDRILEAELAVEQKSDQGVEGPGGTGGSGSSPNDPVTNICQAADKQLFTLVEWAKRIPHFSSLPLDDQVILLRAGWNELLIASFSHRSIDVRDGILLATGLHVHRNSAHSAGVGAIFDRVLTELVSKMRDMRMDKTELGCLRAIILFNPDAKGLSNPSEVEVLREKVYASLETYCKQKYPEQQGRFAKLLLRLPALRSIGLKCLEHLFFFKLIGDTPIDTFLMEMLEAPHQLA
human RAR-related Orphan Receptor gamma (RORg), RORC (gene 6097), sequence (P51449 whole entry, looked up, the tested form may be a part): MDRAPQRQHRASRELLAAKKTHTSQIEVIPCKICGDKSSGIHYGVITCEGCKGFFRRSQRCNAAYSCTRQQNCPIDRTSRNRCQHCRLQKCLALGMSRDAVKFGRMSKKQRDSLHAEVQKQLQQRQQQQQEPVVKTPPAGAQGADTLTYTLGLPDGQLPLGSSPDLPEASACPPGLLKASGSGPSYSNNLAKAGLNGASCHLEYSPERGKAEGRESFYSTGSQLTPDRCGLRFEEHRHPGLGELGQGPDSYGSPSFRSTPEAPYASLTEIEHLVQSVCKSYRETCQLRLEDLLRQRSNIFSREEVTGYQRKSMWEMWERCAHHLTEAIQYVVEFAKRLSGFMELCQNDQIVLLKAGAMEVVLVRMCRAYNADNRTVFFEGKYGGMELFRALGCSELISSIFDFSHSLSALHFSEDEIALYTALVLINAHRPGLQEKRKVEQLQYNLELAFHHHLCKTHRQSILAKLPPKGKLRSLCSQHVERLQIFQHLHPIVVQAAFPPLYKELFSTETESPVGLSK
E-selectin (Homo sapiens), sequence (P16581 whole entry, looked up): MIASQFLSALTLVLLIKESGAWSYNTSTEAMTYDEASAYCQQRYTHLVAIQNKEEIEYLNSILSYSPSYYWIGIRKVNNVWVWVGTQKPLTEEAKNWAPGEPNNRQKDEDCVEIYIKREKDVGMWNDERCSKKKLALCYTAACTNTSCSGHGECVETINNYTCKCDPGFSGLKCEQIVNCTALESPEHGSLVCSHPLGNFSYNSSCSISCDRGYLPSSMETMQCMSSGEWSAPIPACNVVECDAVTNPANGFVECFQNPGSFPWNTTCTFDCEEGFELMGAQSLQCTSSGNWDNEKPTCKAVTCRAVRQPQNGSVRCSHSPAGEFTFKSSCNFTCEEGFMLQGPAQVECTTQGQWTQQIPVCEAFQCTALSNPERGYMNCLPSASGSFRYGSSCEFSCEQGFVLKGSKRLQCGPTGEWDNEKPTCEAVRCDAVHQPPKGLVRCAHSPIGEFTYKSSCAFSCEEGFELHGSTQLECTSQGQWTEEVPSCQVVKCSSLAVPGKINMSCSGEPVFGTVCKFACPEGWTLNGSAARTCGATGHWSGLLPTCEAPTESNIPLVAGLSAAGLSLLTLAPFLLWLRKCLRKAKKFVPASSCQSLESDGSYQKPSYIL
Retinoic acid receptor RXR-alpha (Homo sapiens), sequence (P19793 whole entry, looked up, the tested form may be a part): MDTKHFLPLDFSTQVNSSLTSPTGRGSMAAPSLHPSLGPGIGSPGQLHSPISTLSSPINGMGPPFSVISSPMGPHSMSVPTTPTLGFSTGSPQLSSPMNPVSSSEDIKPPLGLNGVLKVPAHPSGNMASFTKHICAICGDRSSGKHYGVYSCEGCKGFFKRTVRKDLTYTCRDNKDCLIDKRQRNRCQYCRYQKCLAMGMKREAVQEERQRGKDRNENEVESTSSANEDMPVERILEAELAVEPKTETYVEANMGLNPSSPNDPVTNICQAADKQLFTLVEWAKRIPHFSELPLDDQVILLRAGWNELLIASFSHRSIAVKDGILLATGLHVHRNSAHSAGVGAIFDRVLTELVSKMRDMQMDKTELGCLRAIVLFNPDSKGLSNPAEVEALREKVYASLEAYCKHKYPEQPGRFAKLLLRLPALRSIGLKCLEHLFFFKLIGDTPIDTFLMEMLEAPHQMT

On to `COC(=O)c1ccc(C=O)cc1`, for which the molecule was called inactive in [1] and in test [2].

For `Brc1ccccn1`, the molecule was called inactive in test [1], in test [2], in test [3], in [4] and in test [5].

On to `CCCCCC/C=C/CCCCCCCC(=O)O`, for which the molecule was called inactive in [1] and in [2]. In addition, the half-maximal activity concentration (AC50) in test [3] is 100 µM (active).

Consider `Cc1cc(O)c(C(C)(C)C)cc1C(C)(C)C`, for which the outcome in [1], in test [2], in test [4] and in [5] was inactive. Also, the AC50 in test [3] was 7.4 µM (active); in test [6], 2.58 µM (active); in test [7], 3.91 µM (active); in [8], 4.77 µM (active); in test [9], 4.59 µM (active); in test [10] it was 3.83 µM (active). Further, the concentration at half-maximal activity (AC50) in [11] is 3.17 µM (active); in test [12], 2.73 µM (active); in test [13], 3.99 µM (active); in [14], 9.45 µM (active); in test [15] it was 5.32 µM (active); in test [16] it was 4.77 µM (active). In addition, the AC50 in test [17] was 4.96 µM (active); in test [18] it was 3.28 µM (active).

Take `CCOC(=O)C1CC(=O)C(=C(O)C2CC2)C(=O)C1` (stereo unspecified): in test [1], the molecule was classed as inactive.

Turning to `COc1ccccc1C=O`, the molecule was classed as inactive in test [1], in [3], in [6] and in test [4].

On to `Cc1ccc([N+](=O)[O-])c(C)c1`, for which the result in test [1], in [2], in test [3], in test [6] and in [4] was inactive.

For the molecule `O=c1cccc[nH]1`, the molecule was called inactive in test [1], in test [2], in [3], in [6] and in test [5].

Consider `O=c1[nH]cccc1O`, for which the outcome in test [1], in [2] and in [4] was inactive.

Take `CC(C)OC=O`: the call in [1], in test [3] and in [6] was inactive.

`CCC(=O)OC(C)c1ccccc1` (stereo unspecified): the result in test [1], in [2], in test [6] and in test [4] was inactive.

Take `O=C1C=CC(=O)N1c1ccc(Cc2ccc(N3C(=O)C=CC3=O)cc2)cc1`: the result in test [1], in test [2], in test [3], in [6], in test [4] and in [5] was inactive. Moreover, the half-maximal activity concentration (AC50) is 8.52 µM (active) in test [7]; 3.26 µM (active) in [8]; 8.09 µM (active) in [9]; 7.61 µM (active) in test [10]; 5.74 µM (active) in test [11]; 7.33 µM (active) in test [12]. Further, the concentration at half-maximal activity (AC50) in test [19] is 12 µM (active); in test [13], 11.5 µM (active); in test [14], 4.99 µM (active); in [15] it was 7.11 µM (active); in test [16], 12.1 µM (active); in test [17] it was 11.3 µM (active). In addition, the AC50 in test [18] is 9.9 µM (active).

For `CC(C)(C)c1cc(CCC(=O)OCC(COC(=O)CCc2cc(C(C)(C)C)c(O)c(C(C)(C)C)c2)(COC(=O)CCc2cc(C(C)(C)C)c(O)c(C(C)(C)C)c2)COC(=O)CCc2cc(C(C)(C)C)c(O)c(C(C)(C)C)c2)cc(C(C)(C)C)c1O`, the result in test [1], in test [2] and in test [5] was inactive. For the same molecule, in test [6], the concentration at half-maximal activity (AC50) was 22.3 µM (active).

Take `C=CCOC(=O)CC(C)C`: the call in test [1], in test [2] and in test [5] was inactive.

On to `NC(=O)C(F)(F)C(F)(F)C(F)(F)C(F)F`, for which the result in [1], in test [3], in test [6], in [4], in test [7] and in [8] was inactive. Moreover, the outcome in [9], in test [10], in test [11], in test [12], in test [19] and in [13] was inactive. Further, the outcome in test [14], in test [15], in [16], in test [17] and in test [18] was inactive.

The values above are taken from PubChem BioAssay (EPA / NIEHS).
